# Hit rate of the full screen: of about 300,000 compounds, about 2,400 (0.8%) were called active. The sample holds actives, similar compounds and a random draw of the others, so the mix is not that of the screen. Unmarked numbers belong to inactive results.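 The calls were made as follows: active = Every replicate reaches about 75%, or at least half do and their mean reaches it too (limit read from the data); inconclusive = At least half of replicates reach the limit but their mean does not; inactive = Under half of replicates reach the limit.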
# Assay: INS-1E beta cell survival under cytokines – luminescence, primary screen (AID 435005);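 also: 0% = cytokine-treated negative control wells and 100% = positive control rescue; higher means more ATP so stronger rescue from cytokine killing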
# Settings: INS-1E cytokine-induced death, ATP luminescence, 48 h; active compounds read high; percent of positive-control rescue, neutral wells zero; concentration not given here
row,Compound,protection from apoptosis
1,CC1CCCCC1NC(=O)COc1ccc(C#N)cc1 (stereo unspecified),0.693%
2,O=C(Nc1ccc(C(F)(F)F)cc1)c1cccc(-n2cnnn2)c1,8.03%
3,O=C(N/N=C/c1ccc(OC(=O)c2ccccc2Cl)cc1)c1ccc(O)cc1,-1.66%
4,C/C(CC(=O)Nc1ccc(N(C)C)cc1)=N\NC(=O)c1ccccc1F,1.37%
5,Cc1ccc(CC(=O)Nc2ccc(S(=O)(=O)N3CCOCC3)cc2)cc1C,0.192%
6,C/C(N)=C(/C#N)C(=O)COC(=O)c1cc(-c2cccc(Br)c2)nc2ccccc12,-5.26%
7,O=C(c1cccnc1)N(c1cc2sc(=O)oc2c2ccccc12)S(=O)(=O)c1ccccc1,81.4% (active)
8,Fc1cc(F)c2nc(Nc3nc4c(F)cccc4s3)sc2c1,103% (active)
9,C#CCOCCOCCOCCNc1nc(N2CCN(C(=O)[C@H](CCCN=C(N)N)n3cc(C(N)[C@@H](C)CC)nn3)CC2)nc(N2CCN(C(=O)[C@H](CO)n3cc([C@@H](N)C(C)C)nn3)CC2)n1 (stereo partly specified),-10.4%
10,CN(Cc1ccc(F)cc1)C(=O)CN1C(=O)c2ccccc2S1(=O)=O,-4.27%
11,COc1cc(C(=O)OCc2cc(=O)n3ccsc3n2)ccc1OC(C)C,-0.396%
12,O=C(NCC#CCSc1nnc(-c2cccc3ccccc23)o1)c1cccs1,109% (active)
13,CCOC(=O)c1cnc(-c2ccccc2)nc1Oc1ccc(C)cc1,-3.84%
14,COc1ccc(C(=O)NC2CCCc3c2cnn3-c2cccc(C)c2C)c(OC)n1 (stereo unspecified),32.4%
15,COc1ccc(CCNC(=O)CSc2nnc(CNC(=O)c3cccs3)o2)cc1OC,-5.35%
16,C#CCOCCOCCOCCNc1nc(N2CCN(C(=O)C([C@@H](C)O)n3cc([C@@H](N)CCCCN)nn3)CC2)nc(N2CCN(C(=O)[C@H](CCCCN)n3cc(CN)nn3)CC2)n1 (stereo partly specified),0.272%
17,Cc1c(C(=O)Nc2cccc(S(=O)(=O)N3CCOCC3)c2)oc2ccccc12,-9.31%
18,CCNC(=S)N1CCN(S(=O)(=O)c2ccc(Cl)s2)CC1,-2.64%
19,CCn1c(=N)n(CC(=O)c2cccc(OC)c2)c2ccccc21,-5.87%
20,CCOc1ccc(NC(=O)c2ccccc2NS(C)(=O)=O)cc1,0.287%
21,Nc1nonc1-n1nnc(C(=O)N/N=C/c2ccccc2O)c1CN1CCCC1,77.1% (active)
22,CN(c1ccccc1)S(=O)(=O)c1ccc(C(=O)N2CCN(c3ccccc3Cl)CC2)cc1,3.55%
23,COc1ccc(NC(=O)CNc2cc(S(=O)(=O)N3CCOCC3)ccc2N2CCOCC2)c(OC)c1,-2.12%

row,Compound,protection from apoptosis
1,O=C(CSc1nc2ccccc2c(=O)n1Cc1ccc(F)cc1)NCC1CCCO1 (stereo unspecified),-5.32%
2,COc1ccccc1NC(=O)/C=C/C(=O)O,-6.73%
3,O=C(Nc1cc(S(=O)(=O)N2CCCCC2)ccc1Cl)C1COc2ccccc2O1 (stereo unspecified),3.53%
4,COC(=O)c1sc(-c2ccc(C(C)(C)C)cc2)cc1NC(=O)/C=C/C(=O)O,99.2% (active)
5,CCN(C[C@H]1N[C@@](CC)(C(=O)OC)[C@H]2C(=O)N(Cc3ccccc3)C(=O)[C@@H]12)S(=O)(=O)c1ccc(C(F)(F)F)cc1,13.9%
6,COc1ccc(/C=N/Nc2cc(N3CCOCC3)nc(C)n2)c(OC)c1,-0.288%
7,O=C(N/N=C/c1ccoc1)c1ccc(Cl)cc1Cl,-6.52%
8,Fc1ccc2cnc(-c3ccccc3)cc2c1,-4.87%
9,CC(=O)N1CCCc2cc(S(=O)(=O)N3CCCC(C(=O)N4CCN(c5cccc(Cl)c5)CC4)C3)ccc21 (stereo unspecified),89.9% (active)
10,O=C(Nc1nnc(-c2ccccc2)o1)c1cccc(S(=O)(=O)N2CCOCC2)c1,5.19%
11,COc1ccc(CNc2nc(NCc3ccc(OC)cc3)c3ncn(C4CCCC4)c3n2)cc1,-10.2%
12,Nc1ccc(Nc2ccccc2)cc1,78% (active)
13,Cc1ccc(NC(=O)OCc2cncs2)cc1,-4.61%
14,CCOc1ccc(NS(=O)(=O)c2ccc(Cl)c(C(=O)N(C)Cc3cccnc3)c2)cc1,5.11%
15,Cc1ccc(S(=O)(=O)Nc2nc(C)cc(N/N=C/c3ccc(O)cc3)n2)cc1,-0.0503%
16,CSc1ccc(NC(=O)/C=C/C(=O)O)cc1,-4.41%
17,Cc1nc2ccccc2nc1N/N=C/c1ccc(O)cc1O,86.1% (active)
18,Cc1ccccc1NCC(=O)N/N=C\c1ccc([N+](=O)[O-])s1,3.12%
19,CC(Sc1ccccc1F)C(=O)Nc1cccc(S(=O)(=O)N2CCOCC2)c1 (stereo unspecified),-3.25%
20,CC[C@@H]1CCCCc2ccccc2[C@@H](C(=O)C[C@H](O)CC(C)=O)OC1=O,-2.96%
21,Cc1ccc(-c2nn(-c3ccccc3)cc2/C=N/NC(=O)c2ccc3c(c2)OCO3)cc1,110% (active)
22,COc1ccc(S(=O)(=O)N2CCCCCC2)cc1NC(=O)Cc1ccc(OC)c(OC)c1,-0.791%
23,CCC(=O)OCCNc1nc(-c2ccccc2)nc2ccccc12,0.204%
